Values joined by “and” are separate entries in the source; they are usually repeats but may differ in a detail not shown here. Equal values may be shown once. For some of these results: Measured potencies and affinities stand elsewhere. Active and inactive are the calls of the source.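 The calls were made as follows, unless noted: active = thallium flux through the channel raised or lowered by more than 3 SD from vehicle-only wells, actives on both sides; inactive = the rest.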
How the values were obtained:
[1] = P. berghei load reduction in hepatocytes – cell-based, HepG2, luciferase luminescence, HepG2 viability, primary screen (AID 624349; in the data active = parasite load remaining mostly below about 12%, no sharp cut-off; inactive = mostly above about 10%;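 also: 100% = mean of DMSO negative control wells on the same plate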); conditions: P. berghei liver stage in HepG2, luciferase luminescence, concentration not given here; parasite load remaining: stronger effect = lower value; viability: measured here: HepG2 viability without parasites
[2] = signal quenchers or enhancers, Cy5 substrate/SSB – biochemical, NIH Clinical Collection, E. coli SSB, artefact control for HCV NS3 helicase inhibitor project (AID 743268; call rule not given here); conditions: Cy5-oligo bound E. coli SSB, fluorescence interference
[3] = system: Hepatitis C virus NS3 helicase; test: blockers of NS3h binding to DNA – biochemical, fluorescence polarization, NIH Clinical Collection, primary screen (AID 743270; call rule not given here); conditions: NS3 helicase binding to Cy5-dT15 DNA, stronger effect = higher value, concentration not given here
[4] = target: Single-stranded DNA-binding protein (Escherichia coli (strain K12)) (UniProt P0AGE0); test: SSB-ssDNA binding inhibitors – biochemical, fluorescence polarization, NIH Clinical Collection, counter-screen for HCV NS3 helicase inhibitor project (AID 743271; in the data active = inhibition above about 28%); conditions: E. coli SSB-DNA binding, stronger effect = higher value, concentration not given here
[5] = compounds distorting NS3 helicase fluorescence signal – biochemical, NIH Clinical Collection, artefact control for HCV NS3 helicase inhibitor project (AID 743272; call rule not given here;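 also: HCV NS3 helicase with a Cy5 labelled single stranded DNA probe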); conditions: fluorescence interference counterscreen, HCV NS3 helicase assay; stronger effect = lower value
[6] = system: Neuropilin-2 / VEGF-C interaction (human); test: small molecules blocking Neuropilin-2/VEGF-C interaction – biochemical, microplate binding format, z-score (AID 743281; call rule not given here); conditions: microplate NRP2/VEGF-C binding assay; stronger effect = lower value
[7] = modulation of C. elegans fzo-1 (AID 1259413; call rule not given here;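 also: fzo-1 mutant C. elegans worms in liquid wells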); conditions: C. elegans fzo-1 modulator screen, mean read-out; stronger effect = higher value
[8] = system: Aerobactin synthetase IucA (Klebsiella pneumoniae); test: inhibition of K. pneumoniae IucA enzyme – biochemical, Tocris library, absorbance (AID 1345561; call rule not given here;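 also: 100% = enzyme without compound and 0% = no enzyme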); conditions: purified IucA enzyme assay, absorbance (OD) read-out; stronger effect = lower value;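 tested at 8 µM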
[9] = viability loss with induced miR-34 in A549 – imaging, A549 dox-inducible miR-34, nuclei and caspase counts, primary screen (AID 1347080;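 active = compounds whose cell count with miR-34 switched on is under 0.7 times the count with it off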); conditions: A549 miR-34 inducible, Hoechst nuclei count, 48 h
[10] = galactose survival enhancers in mitochondrial complex I cybrids – cell-based, galactose medium, ATP luminescence, primary screen (AID 1645843;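 active = z-score of at least 1.8 in each of two replicates, scored against plate mean and spread of sample wells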;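 also: positive z means more ATP and so rescue of galactose-driven cybrid death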); conditions: complex I mutant cybrid cells, 72 h, stronger effect = higher value
[11] = system: F380Y; test: BK channel mutant inhibitors and activators – cell-based, U2OS BacMam, thallium flux, beta subunits, selectivity assay, profiling panel (AID 1259406); conditions: U2OS BacMam BK variants, at 30 µM;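 also: initial slope of Thallos dye fluorescence rise after thallium is added; log ratio against the mean of 0.3% DMSO vehicle wells on the same plate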
[12] = system: F380Y/beta1; test: as above; conditions: U2OS BacMam BK variants, at 30 µM
[13] = system: F380Y/beta2Delta; test: as above; conditions: U2OS BacMam BK variants, at 30 µM
[14] = system: F380Y/beta4; test: as above; conditions: U2OS BacMam BK variants, at 30 µM
[15] = target: Calcium-activated potassium channel subunit alpha-1 (Homo sapiens) + Leucine-rich repeat-containing protein 26 (Homo sapiens) (UniProt Q12791+Q2I0M4); test: as above; conditions: U2OS BacMam BK variants, F380Y/Slo1WT/gamma1, at 30 µM
[16] = system: R275C; test: as above; conditions: U2OS BacMam BK variants, at 30 µM
[17] = system: R275C/beta1; test: as above; conditions: U2OS BacMam BK variants, at 30 µM
[18] = system: R275C/beta2Delta; test: as above; conditions: U2OS BacMam BK variants, at 30 µM
[19] = system: R275C/beta4; test: as above; conditions: U2OS BacMam BK variants, at 30 µM
[20] = system: R275C/Slo1WT/beta2; test: as above; conditions: U2OS BacMam BK variants, at 30 µM
[21] = blockers of polyQ-driven CASP3 activation – cell-based (AID 1583); conditions: polyglutamine-induced caspase-3 activation, cell assay; stronger effect = higher value;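 tested at 10 µM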
[22] = yeast 75Q aggregation reduction – 75Q-TubU reporter (AID 1593); conditions: Yeast 75Q polyglutamine aggregation reporter
[23] = restoration of touch response, mutant HTT neurons – whole organism, C. elegans mechanosensory neurons, N-terminal huntingtin (AID 1599); conditions: C. elegans polyQ-huntingtin mechanosensory neurons, stronger effect = higher value
[24] = blockers of cytochrome c efflux from mitochondria – biochemical, purified mitochondria (AID 1603); conditions: stronger effect = lower value;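 also: mouse liver mitochondria challenged with calcium chloride; signal normalized to the plate average as 100%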
[25] = polyglutamine aggregate formation blockers (AID 1604); conditions: polyglutamine-induced protein aggregation inhibition assay; stronger effect = higher value; tested at 2.5 µM
[26] = glutamate transport activators, MN-1 cells, MN-1 cell line (AID 1612); conditions: MN-1 motor neuron cells, stronger effect = higher value;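 also: tested at 1 µM final; 0% = mean of DMSO vehicle wells on each plate; positive means more glutamate uptake than control and negative means less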
[27] = GFP-Q80 aggregate reduction, neuronal-like cells, cell-based, NGF-treated PC12, GFPQ80 (AID 1614); conditions: PC12 NGF-treated GFP-polyQ80 inclusion reduction;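 also: lower means fewer inclusions and 0 means no inclusions at all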
[28] = 75Q-TubH aggregate inhibition, S. cerevisiae, yeast (AID 1616); conditions: S. cerevisiae 75Q-TubH polyglutamine aggregation suppression; stronger effect = higher value
[29] = compounds altering circadian rhythm period length – cell-based, LOPAC library, luminescence reporter (AID 2774; call rule not given here;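 also: values are relative to mean of DMSO wells on each plate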); conditions: circadian reporter cells, at 7 µM, actives lie on both sides
[30] = system: Hepatitis C virus NS3 helicase; test: blockers of NS3h binding to ssDNA – biochemical, fluorescence polarization, LOPAC1280 library, primary screen (AID 687035; in the data active = inhibition above about 37%); conditions: Purified HCV NS3 helicase, Cy5-dT15 ssDNA binding fluorescence polarization; stronger effect = higher value; concentration not given here
[31] = compounds altering Cy5-DNA-NS3h complex signal – biochemical, LOPAC1280, artefact control for HCV NS3 helicase inhibitor project (AID 687037; call rule not given here); conditions: Cy5-DNA-NS3h complex fluorescence interference counterscreen
[32] = system: Aerobactin synthetase IucA (Klebsiella pneumoniae, hypervirulent); test: biochemical IucA inhibition screen of LOPAC library by absorbance (AID 1346212; call rule not given here;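 also: 100% = no compound wells and 0% = no enzyme wells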); conditions: IucA enzyme assay, absorbance (OD) readout; stronger effect = lower value;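 tested at 8 µM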
[33] = blockers of cellular phospholipid synthesis – cell-based, LOPAC library, screen 4, primary screen (AID 1347384; call rule not given here); conditions: animal cells, phospholipid biosynthesis inhibition screen; at 10 µM
[34] = stronger effect = lower value, cell number ratio, induced over uninduced
[35] = measured here: relative caspase fold change +Dox/-Dox
[36] = measured here: total cells with miR-34 induction, stronger effect = lower value
[37] = measured here: total cells without miR-34 induction

Chain of Calcium-activated potassium channel subunit alpha-1 (Homo sapiens) + Leucine-rich repeat-containing protein 26 (Homo sapiens) (Q2I0M4 whole entry, looked up, one chain of several): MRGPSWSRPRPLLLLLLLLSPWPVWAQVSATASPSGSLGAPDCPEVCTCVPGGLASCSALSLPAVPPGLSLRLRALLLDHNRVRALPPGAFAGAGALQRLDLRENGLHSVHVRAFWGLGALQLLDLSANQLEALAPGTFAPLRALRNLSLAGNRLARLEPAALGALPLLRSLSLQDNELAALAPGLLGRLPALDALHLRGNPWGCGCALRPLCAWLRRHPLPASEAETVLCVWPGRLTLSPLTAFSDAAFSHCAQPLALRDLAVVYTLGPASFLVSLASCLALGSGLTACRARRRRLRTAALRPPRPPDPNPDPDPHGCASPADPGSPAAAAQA

NCCc1ccccn1
10400 and 8860: cell count [9, 36]
95.2%: viability [1]
10100 and 8480: cell count [9, 37]
1.57 and 1.54: fold change [9, 35]
inactive: parasite load remaining [1] 52.1% | fluorescence ratio [2] 1 | inhibition [3] -1.19% | inhibition [4] -1.64% | fluorescence ratio [5] 1 | z-score [6] 1.2 | mean signal [7] 245 | remaining activity [8] 108% | fold change ([9]; stronger effect = lower value) 1.03 | fold change [9, 34] 1.05 | z-score [10] 0.8 and -0.145 | log fold change Tl+ flux [11] -0.0264 | log fold change Tl+ flux [12] 0.0119 | log fold change Tl+ flux [13] -0.0265 | log fold change Tl+ flux [14] -0.0155 | log fold change Tl+ flux [15] 0.0303 | log fold change Tl+ flux [16] -0.0283 | log fold change Tl+ flux [17] -0.0664 | log fold change Tl+ flux [18] -0.0248 | log fold change Tl+ flux [19] -0.0421 | log fold change Tl+ flux [20] -0.0103

COc1ccc2[nH]cc(C3=CCNCC3)c2c1
7080 and 8260: cell count [9, 37]
inactive: parasite load remaining [1] 75.7% | inhibition [3] -1.09% | inhibition [4] 5.91% | z-score [6] -1.09 | mean signal [7] 255 | remaining activity [8] 103% | fold change ([9]; stronger effect = lower value) 0.984 | fold change [9, 34] 0.928 | z-score [10] -1.57 and -0.95 | log fold change Tl+ flux [11] 0.0506 | log fold change Tl+ flux [12] 0.0695 | log fold change Tl+ flux [13] 0.0281 | log fold change Tl+ flux [14] 0.0777 | log fold change Tl+ flux [15] 0.0216 | log fold change Tl+ flux [16] -0.00261 | log fold change Tl+ flux [18] 0.0216 | log fold change Tl+ flux [19] 0.0779
active: fluorescence ratio [2] 0.58 | fluorescence ratio [5] 0.79 | log fold change Tl+ flux [17] 0.0891 | log fold change Tl+ flux [20] 0.242
72.8%: viability [1]
6960 and 7660: cell count [9, 36]
1.1 and 0.779: fold change [9, 35]

CN=C1CN(O)C(c2ccccc2)=c2cc(Cl)ccc2=N1
2: inclusion score [27]
-4.65%: glutamate uptake change [26]
1.55: aggregation suppression score [28]
9820: cell count [9, 36]
11000: cell count [9, 37]
1.36: fold change [9, 35]
-9.17: rescue above control [23]
1.33: cytochrome c release ratio [24]
1.19: score [22]
6.92%: inhibition [21]
68.2%: viability [1]
active: log fold change Tl+ flux [17] 0.11
32%: inhibition of aggregation [25]
inactive: parasite load remaining [1] 61% | fluorescence ratio [2] 0.93 | inhibition [3] -3.71% | inhibition [4] 1.97% | fluorescence ratio [5] 0.94 | z-score [6] 0.413 | mean signal [7] 209 | fold change ([9]; stronger effect = lower value) 0.896 | z-score [10] 0.34 | log fold change Tl+ flux [11] 0.0582 | log fold change Tl+ flux [12] 0.0256 | log fold change Tl+ flux [13] 0.0735 | log fold change Tl+ flux [14] 0.0618 | log fold change Tl+ flux [15] 0.00615 | log fold change Tl+ flux [16] -0.0835 | log fold change Tl+ flux [18] 0.0426 | log fold change Tl+ flux [19] 0.0262 | log fold change Tl+ flux [20] -0.0229

CCOC(=O)C1(c2ccccc2)CCN(CCC(C#N)(c2ccccc2)c2ccccc2)CC1
4590: cell count [9, 37]
4740: cell count [9, 36]
inactive: parasite load remaining [1] 6.85% | fluorescence ratio [2] 0.99 | inhibition [3] 1.98% | inhibition [4] 4.52% | fluorescence ratio [5] 0.88 | z-score [6] -0.718 | mean signal [7] 215 | fold change ([9]; stronger effect = lower value) 1.03 | z-score [10] -1.88 | log fold change Tl+ flux [11] -0.0196 | log fold change Tl+ flux [12] -0.0124 | log fold change Tl+ flux [13] -0.00205 | log fold change Tl+ flux [14] 0.0154 | log fold change Tl+ flux [15] -0.0542 | log fold change Tl+ flux [16] 0.0145 | log fold change Tl+ flux [19] -0.00148 | log fold change Tl+ flux [20] 0.0218
active: log fold change Tl+ flux [17] -0.137 | log fold change Tl+ flux [18] -0.169
62%: viability [1]
1.81: fold change [9, 35]

CCCCC/C=C\C/C=C\C/C=C\C/C=C\CCCC(=O)Nc1ccc(O)cc1
0.71 and 1.12: fold change [9, 35]
5220 and 6950: cell count [9, 37]
inactive: parasite load remaining [1] 94.1% | fluorescence ratio [2] 0.87 | inhibition [3] 0.4% | inhibition [4] 4.52% | fluorescence ratio [5] 0.88 | z-score [6] 0.572 | mean signal [7] 245 | remaining activity [8] 113% | fold change ([9]; stronger effect = lower value) 1.04 and 0.798 | z-score [10] -0.695
87.5%: viability [1]
5430 and 5550: cell count [9, 36]

CN1CC[C@@H](c2ccc(F)cc2)[C@H](COc2ccc3c(c2)OCO3)C1
inactive: parasite load remaining [1] 84.5% | fluorescence ratio [2] 1.01 | inhibition [3] 2.77% | inhibition [4] 0.67% | fluorescence ratio [5] 0.93 | z-score [6] -0.473 | log fold change Tl+ flux [11] 0.106 | log fold change Tl+ flux [12] 0.0692 | log fold change Tl+ flux [13] 0.045 | log fold change Tl+ flux [15] -0.0237 | log fold change Tl+ flux [16] -0.0665 | log fold change Tl+ flux [18] 0.0265 | log fold change Tl+ flux [20] -0.033
active: log fold change Tl+ flux [14] 0.102 | log fold change Tl+ flux [17] 0.146 | log fold change Tl+ flux [19] 0.0863
65.3%: viability [1]

C[N+]1(C)CCN(c2ccccc2)CC1
9580 and 9940: cell count [9, 37]
9770 and 9860: cell count [9, 36]
87.7%: viability [1]
1.06 and 1.59: fold change [9, 35]
inactive: period change [29] -0.125 h | parasite load remaining [1] 117% | inhibition [30] -1% | fluorescence ratio (interference) [31] 1 | fluorescence ratio [2] 1.03 | inhibition [3] 6.73% | inhibition [4] 2.21% | fluorescence ratio [5] 1.01 | z-score [6] -0.409 | mean signal [7] 284 | remaining activity [32] 113% | fold change ([9]; stronger effect = lower value) 1.02 and 0.991 | outcome [33] | z-score [10] 0.43 and 1.15 | log fold change Tl+ flux [11] -0.0112 | log fold change Tl+ flux [12] -0.0597 | log fold change Tl+ flux [13] -0.0318 | log fold change Tl+ flux [14] 0.0424 | log fold change Tl+ flux [15] -0.0251 | log fold change Tl+ flux [16] -0.0752 | log fold change Tl+ flux [17] 0.0101 | log fold change Tl+ flux [18] 0.00724 | log fold change Tl+ flux [19] -0.0438 | log fold change Tl+ flux [20] -0.0166
